In PubChem BioAssay (NCI):
About 83,000 compounds went through this panel and 20% of them were active in at least one assay; those are over-represented in the sample as a whole.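 A percent growth of 40 corresponds to 60% growth inhibition; 0 means no net growth; -100 means all cells died. Active threshold: below 10.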 Calls of active or inactive are those of the source.

How the values were obtained:
Assay in all cases: NCI-60 one-dose screen, 48 h (100 = growth as untreated, 0 = no growth, -100 = all killed)
Details in all cases: 10 µM unless noted
NCI-H23 lung = tested on: NCI-H23 lung
NCI-H226 lung = tested on: NCI-H226 lung
NCI-H322M lung = tested on: NCI-H322M lung
HOP-62 NSCLC = tested on: HOP-62 NSCLC
NCI-H460 lung = tested on: NCI-H460 lung
HOP-92 NSCLC = tested on: HOP-92 NSCLC
NCI-H522 lung = tested on: NCI-H522 lung
A549/ATCC NSCLC = tested on: A549/ATCC NSCLC
786-0 renal = tested on: 786-0 renal
DU-145 prostate = tested on: DU-145 prostate
K-562 leukemia = tested on: K-562 leukemia
MALME-3M melanoma = tested on: MALME-3M melanoma
MDA-MB-231 breast = tested on: MDA-MB-231 breast
RXF 393 renal = tested on: RXF 393 renal
SF-268 CNS = tested on: SF-268 CNS
SF-295 CNS = tested on: SF-295 CNS
SF-539 CNS = tested on: SF-539 CNS
UACC-257 melanoma = tested on: UACC-257 melanoma
M14 melanoma = tested on: M14 melanoma
COLO 205 colon = tested on: COLO 205 colon

Measured: growth

COc1ccc(C2CC(c3ccc(OC)cc3O)=NN2c2ccc(S(N)(=O)=O)cc2)cc1 (stereo not given)
inactive: NCI-H23 lung 65.6% | NCI-H226 lung 59.9% | NCI-H322M lung 59.4% | HOP-62 NSCLC 83.2% | NCI-H460 lung 14% | HOP-92 NSCLC 20.7% | NCI-H522 lung 34% | A549/ATCC NSCLC 21.7% | 786-0 renal 38.5% | DU-145 prostate 61.9% | K-562 leukemia 10.8% | MALME-3M melanoma 121% | MDA-MB-231 breast 61.1% | RXF 393 renal 67.5% | SF-268 CNS 50.5% | SF-539 CNS 69.8% | UACC-257 melanoma 56.6% | M14 melanoma 34.1%
active: SF-295 CNS -7.99%

COc1ccc(-c2nnc(N3CCN(C(=O)CN4CCN(c5ccc(OC)cc5)CC4)CC3)nc2-c2ccc(OC)cc2)cc1
inactive: NCI-H23 lung 21.4% | NCI-H322M lung 32.6% | NCI-H460 lung 29.3% | A549/ATCC NSCLC 59.1% | 786-0 renal 26.3% | COLO 205 colon 19% | SF-539 CNS 32%
active: NCI-H226 lung -81.4% | HOP-62 NSCLC 1.58% | HOP-92 NSCLC -62.9% | NCI-H522 lung -84.5% | DU-145 prostate -16.3% | K-562 leukemia -56.7% | MALME-3M melanoma -72.7% | MDA-MB-231 breast 8.6% | RXF 393 renal -34.8% | SF-268 CNS -32.4% | SF-295 CNS -60.6% | UACC-257 melanoma -8.52% | M14 melanoma -17.3%

Oc1c(CCl)cc(Cl)cc1Cc1cc(Cl)cc(Cc2cc(Cl)cc(CCl)c2O)c1O
inactive: NCI-H226 lung 32.4% | HOP-62 NSCLC 57.2% | NCI-H460 lung 11.9% | A549/ATCC NSCLC 46.5% | 786-0 renal 55.3% | COLO 205 colon 68.3% | DU-145 prostate 44% | MALME-3M melanoma 27.9% | MDA-MB-231 breast 40.2% | RXF 393 renal 45.4% | SF-268 CNS 17.1% | SF-295 CNS 62.7% | SF-539 CNS 40.7% | UACC-257 melanoma 36.1% | M14 melanoma 27.1%
active: NCI-H23 lung 5.68% | NCI-H322M lung 4.12% | HOP-92 NSCLC -18.3% | NCI-H522 lung -10.9% | K-562 leukemia 7.26%

Cc1nnc(/N=C2\NC(=O)/C(=C/c3ccc(N(C)C)cc3)S2)s1
active: NCI-H522 lung 2.45%
inactive: NCI-H23 lung 81.7% | NCI-H226 lung 89.2% | NCI-H322M lung 85.5% | HOP-62 NSCLC 65.8% | NCI-H460 lung 33.2% | HOP-92 NSCLC 85.1% | A549/ATCC NSCLC 63.5% | 786-0 renal 76.8% | DU-145 prostate 84% | K-562 leukemia 49.7% | MALME-3M melanoma 56.9% | MDA-MB-231 breast 103% | RXF 393 renal 76.9% | SF-268 CNS 73% | SF-295 CNS 47.9% | SF-539 CNS 83.7% | UACC-257 melanoma 83.3% | M14 melanoma 51.1%

Cc1ccc(SC2c3ccc(C)cc3Oc3nc(N)c(C#N)c(N)c32)cc1 (stereo not given)
active: NCI-H522 lung -53.4% | K-562 leukemia 4.29%
inactive: NCI-H23 lung 82.8% | NCI-H226 lung 92.8% | NCI-H322M lung 104% | HOP-62 NSCLC 89.8% | NCI-H460 lung 101% | HOP-92 NSCLC 66.6% | A549/ATCC NSCLC 101% | 786-0 renal 91.4% | DU-145 prostate 92.6% | MALME-3M melanoma 31.9% | MDA-MB-231 breast 69.9% | RXF 393 renal 53.9% | SF-268 CNS 82.8% | SF-295 CNS 103% | SF-539 CNS 90.5% | UACC-257 melanoma 94.6% | M14 melanoma 94.9%

CCCCOc1nc2ccc(C)cc2cc1/C=C/C(=O)/C=C/c1ccc2c(c1)OCO2
inactive: NCI-H23 lung 82.4% | NCI-H226 lung 96.3% | NCI-H322M lung 88% | HOP-62 NSCLC 112% | NCI-H460 lung 103% | HOP-92 NSCLC 80.6% | NCI-H522 lung 60.6% | A549/ATCC NSCLC 78.3% | 786-0 renal 97.9% | DU-145 prostate 82.8% | K-562 leukemia 69.1% | MALME-3M melanoma 106% | MDA-MB-231 breast 92.8% | RXF 393 renal 108% | SF-268 CNS 75.4% | SF-295 CNS 105% | SF-539 CNS 109% | UACC-257 melanoma 73.3% | M14 melanoma 52.4%

CCCCCCCCCCCCCC1=NCC[N+]1(CCO)Cc1ccccc1 (stereo not given)
active: NCI-H23 lung -67% | NCI-H226 lung -30.2% | NCI-H322M lung -6.75% | HOP-62 NSCLC -82.6% | NCI-H460 lung -81.3% | HOP-92 NSCLC -73.1% | NCI-H522 lung -82.6% | A549/ATCC NSCLC -68.8% | 786-0 renal -80.5% | COLO 205 colon -75.5% | DU-145 prostate -89.2% | K-562 leukemia -50.9% | MALME-3M melanoma -75.8% | MDA-MB-231 breast -79.9% | RXF 393 renal -92.3% | SF-268 CNS -69.9% | SF-295 CNS -71.7% | SF-539 CNS -93.8% | UACC-257 melanoma -71.8% | M14 melanoma -79.4%

C/C(=N\NC(=O)c1ccncc1)c1ccc(N)cc1
inactive: NCI-H23 lung 101% | NCI-H226 lung 102% | NCI-H322M lung 91.5% | HOP-62 NSCLC 95.8% | NCI-H460 lung 99.3% | HOP-92 NSCLC 80.6% | A549/ATCC NSCLC 90.6% | 786-0 renal 99% | COLO 205 colon 117% | DU-145 prostate 107% | K-562 leukemia 83.6% | MALME-3M melanoma 98.5% | MDA-MB-231 breast 98.4% | RXF 393 renal 106% | SF-268 CNS 99.2% | SF-295 CNS 99.4% | SF-539 CNS 98.5% | UACC-257 melanoma 93% | M14 melanoma 102%
